Experimental data: the supplement of paper PMC10849652
About 7,900 targets were measured; listed, in parts, are those with a hit and a random draw of the rest. About 0.6% of all pairs of compound and target were hits. Values without a mark were called inactive.

Key:
Test in all cases: log2 fold change, soluble protein after heating vs DMSO (PISA); higher = thermal stabilisation; K562 cells, 10 uM, 30 min; active = over 0.2 and 3.5 SD of the protein, either way, in both replicates (recomputed)
[1] = compound: CC[C@@H]1C(=O)N(C)c2cnc(Nc3ccc(C(=O)NC4CCN(C)CC4)cc3OC)nc2N1C1CCCC1
Outline: (§1)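 K562 cells at 2×10^6 cells/mL were exposed to 10 μM compound for 30 min, then aliquots were heated for 3 min across 48°C-58°C, pooled, and extracted in PBS containing 0.5% NP-40 at 4°C. The supernatant after 21,000xg for 90 min was taken as soluble protein and measured by TMTpro 16plex LC-MS/MS with channel sums equalised. Thermal stability is reported relative to control samples, with values from duplicates. Fold changes are given on a log2 scale.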

volasertib = compound: CC[C@@H]1C(=O)N(C)c2cnc(Nc3ccc(C(=O)N[C@H]4CC[C@H](N5CCN(CC6CC6)CC5)CC4)cc3OC)nc2N1C(C)C [volasertib]
Outline: as §1

[2] = compound: CC[C@H](C)N1C=C(C2=C(C=C(C=C21)C3=CN=C(C=C3)N4CCNCC4)C(=O)NCC5=C(C=C(NC5=O)C)C)C
Outline: as §1

epoxomicin = compound: CC[C@H](C)[C@@H](C(=O)N[C@@H]([C@@H](C)O)C(=O)N[C@@H](CC(C)C)C(=O)[C@]1(CO1)C)NC(=O)[C@H]([C@@H](C)CC)N(C)C(=O)C [epoxomicin]
Outline: as §1

[3] = compound: CCn1c(C(=O)N(C2CC2)C2CC2)cc2c3c(ncn3C)c(Nc3cc(C)n(C)n3)nc21
Outline: as §1

[4] = compound: CCn1cc(-c2ccnc3[nH]c(-c4cccc(CN(C)C)c4)cc23)c(-c2ccc(NC(=O)N(C)C)cc2)n1
Outline: as §1

[5] = compound: CN(C)CC(=O)Nc1ccc2[nH]c(=O)c3ccccc3c2c1
Outline: as §1

rosiglitazone = compound: CN(CCOC1=CC=C(C=C1)C[C@H]2C(=O)NC(=O)S2)C3=CC=CC=N3 (racemic) [rosiglitazone]
Outline: as §1

[6] = compound: CN1C2=C(C3=C1C(=O)N(N=C3)CC4=CC(=CC=C4)N)SC(=C2)S(=O)C
Outline: as §1

[7] = compound: CN1CCC(CNc2ccc3ncc(-c4cccc(OC(F)(F)F)c4)n3n2)CC1
Outline: as §1

saracatinib = compound: CN1CCN(CCOc2cc(OC3CCOCC3)c3c(Nc4c(Cl)ccc5c4OCO5)ncnc3c2)CC1 [saracatinib]
Outline: as §1

sotrastaurin = compound: CN1CCN(c2nc(C3=C(c4c[nH]c5ccccc45)C(=O)NC3=O)c3ccccc3n2)CC1 [sotrastaurin]
Outline: as §1

alvocidib = compound: CN1CC[C@H](c2c(O)cc(O)c3c(=O)cc(-c4ccccc4Cl)oc23)[C@H](O)C1 [alvocidib]
Outline: as §1

Tubastatin A = compound: CN1CCc2c(c3ccccc3n2Cc2ccc(C(=O)NO)cc2)C1 [Tubastatin A]
Outline: as §1

[8] = compound: CNC(=O)C1=CC=CC=C1NC2=NC(=NC=C2Cl)NC3=C(C=C(C=C3)N4CCOCC4)OC
Outline: as §1

defactinib = compound: CNC(=O)c1ccc(Nc2ncc(C(F)(F)F)c(NCc3nccnc3N(C)S(C)(=O)=O)n2)cc1 [defactinib]
Outline: as §1

rucaparib = compound: CNCc1ccc(-c2[nH]c3cc(F)cc4c3c2CCNC4=O)cc1 [rucaparib]
Outline: as §1

[9] = compound: CNc1nc(-c2ccc3c(N)n[nH]c3c2)cc(N2C[C@@H](C(=O)NC3CCCCC3)CC[C@H]2C)n1
Outline: as §1

encorafenib = compound: COC(=O)N[C@@H](C)CNc1nccc(-c2cn(C(C)C)nc2-c2cc(Cl)cc(NS(C)(=O)=O)c2F)n1 [encorafenib]
Outline: as §1

[10] = compound: COC(=O)[C@H](CCSC)NC(=O)C1=C(C=C(C=C1)NC[C@H](CS)N)C2=CC=CC=C2
Outline: as §1

UniProt Q9Y6H1, sequence (Q9Y6H1 whole entry, looked up): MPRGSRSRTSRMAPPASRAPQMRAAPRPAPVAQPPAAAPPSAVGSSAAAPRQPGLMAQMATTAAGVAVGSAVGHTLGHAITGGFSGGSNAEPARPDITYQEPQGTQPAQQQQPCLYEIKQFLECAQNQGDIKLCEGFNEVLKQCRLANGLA
UniProt Q8N1G2, sequence (Q8N1G2 whole entry, looked up): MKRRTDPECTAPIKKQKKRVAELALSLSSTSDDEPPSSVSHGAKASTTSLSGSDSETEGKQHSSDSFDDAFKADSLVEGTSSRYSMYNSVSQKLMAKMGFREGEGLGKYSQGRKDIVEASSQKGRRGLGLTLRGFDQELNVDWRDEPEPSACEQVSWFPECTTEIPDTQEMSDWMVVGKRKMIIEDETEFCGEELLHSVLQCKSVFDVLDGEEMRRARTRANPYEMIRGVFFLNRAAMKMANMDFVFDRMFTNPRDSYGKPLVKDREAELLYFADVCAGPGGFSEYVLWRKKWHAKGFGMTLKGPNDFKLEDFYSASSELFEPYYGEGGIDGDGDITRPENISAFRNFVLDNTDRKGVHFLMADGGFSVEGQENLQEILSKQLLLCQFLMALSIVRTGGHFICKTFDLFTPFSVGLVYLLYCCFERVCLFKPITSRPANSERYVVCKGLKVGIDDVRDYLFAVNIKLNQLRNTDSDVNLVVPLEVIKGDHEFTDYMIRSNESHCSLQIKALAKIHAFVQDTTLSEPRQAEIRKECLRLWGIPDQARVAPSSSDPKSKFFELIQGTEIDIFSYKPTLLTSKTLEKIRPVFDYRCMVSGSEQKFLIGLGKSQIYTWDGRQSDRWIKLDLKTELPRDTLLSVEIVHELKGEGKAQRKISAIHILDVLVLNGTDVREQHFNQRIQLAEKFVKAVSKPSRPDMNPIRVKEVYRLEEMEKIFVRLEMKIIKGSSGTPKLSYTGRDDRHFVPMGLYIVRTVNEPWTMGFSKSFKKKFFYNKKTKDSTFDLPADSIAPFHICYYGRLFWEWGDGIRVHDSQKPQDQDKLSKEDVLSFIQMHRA
UniProt O15182, sequence (O15182 whole entry, looked up): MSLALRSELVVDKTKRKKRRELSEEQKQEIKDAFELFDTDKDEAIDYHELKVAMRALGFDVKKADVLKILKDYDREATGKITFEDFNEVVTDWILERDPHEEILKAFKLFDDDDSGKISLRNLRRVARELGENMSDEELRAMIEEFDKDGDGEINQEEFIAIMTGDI
UniProt P42574, sequence (P42574 whole entry, looked up): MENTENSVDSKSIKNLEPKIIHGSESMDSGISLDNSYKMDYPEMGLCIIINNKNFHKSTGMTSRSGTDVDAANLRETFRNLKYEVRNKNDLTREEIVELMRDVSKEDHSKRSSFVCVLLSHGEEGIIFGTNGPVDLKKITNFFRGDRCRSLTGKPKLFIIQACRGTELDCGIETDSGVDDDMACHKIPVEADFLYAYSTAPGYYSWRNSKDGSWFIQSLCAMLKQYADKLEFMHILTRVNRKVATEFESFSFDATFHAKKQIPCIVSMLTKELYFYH
UniProt Q86X83, sequence (Q86X83 whole entry, looked up): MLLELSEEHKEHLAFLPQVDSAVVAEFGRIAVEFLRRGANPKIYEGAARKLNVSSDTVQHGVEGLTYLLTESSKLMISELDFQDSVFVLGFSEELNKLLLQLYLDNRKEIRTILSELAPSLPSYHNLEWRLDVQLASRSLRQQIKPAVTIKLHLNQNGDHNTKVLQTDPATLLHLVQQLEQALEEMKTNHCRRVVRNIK
UniProt Q00587, sequence (Q00587 whole entry, looked up): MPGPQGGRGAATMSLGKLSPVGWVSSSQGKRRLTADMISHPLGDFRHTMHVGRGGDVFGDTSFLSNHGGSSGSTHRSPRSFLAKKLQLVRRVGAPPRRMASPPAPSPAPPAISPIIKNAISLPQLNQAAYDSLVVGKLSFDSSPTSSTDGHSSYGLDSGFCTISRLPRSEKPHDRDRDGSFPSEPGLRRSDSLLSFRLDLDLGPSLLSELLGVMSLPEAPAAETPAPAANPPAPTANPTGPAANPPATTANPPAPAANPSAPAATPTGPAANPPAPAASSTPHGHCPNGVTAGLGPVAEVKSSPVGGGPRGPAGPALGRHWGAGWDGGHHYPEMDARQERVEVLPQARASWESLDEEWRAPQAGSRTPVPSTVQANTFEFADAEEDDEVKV
UniProt Q9Y3X0, sequence (Q9Y3X0 whole entry, looked up): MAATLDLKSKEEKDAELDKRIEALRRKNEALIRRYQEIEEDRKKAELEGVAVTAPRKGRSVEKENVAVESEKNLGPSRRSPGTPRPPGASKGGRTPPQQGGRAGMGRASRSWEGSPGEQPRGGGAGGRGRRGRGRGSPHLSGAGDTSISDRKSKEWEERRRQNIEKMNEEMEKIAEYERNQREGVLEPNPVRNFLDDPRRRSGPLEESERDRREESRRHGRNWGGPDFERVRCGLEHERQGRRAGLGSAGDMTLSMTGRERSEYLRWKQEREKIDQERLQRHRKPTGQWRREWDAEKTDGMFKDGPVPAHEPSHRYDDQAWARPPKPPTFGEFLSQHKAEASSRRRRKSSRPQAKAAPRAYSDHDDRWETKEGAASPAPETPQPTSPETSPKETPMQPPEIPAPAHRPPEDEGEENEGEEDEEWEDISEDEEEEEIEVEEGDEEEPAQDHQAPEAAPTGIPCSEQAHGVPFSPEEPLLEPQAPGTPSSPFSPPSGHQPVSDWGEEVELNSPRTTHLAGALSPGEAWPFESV
UniProt P16152, sequence (P16152 whole entry, looked up): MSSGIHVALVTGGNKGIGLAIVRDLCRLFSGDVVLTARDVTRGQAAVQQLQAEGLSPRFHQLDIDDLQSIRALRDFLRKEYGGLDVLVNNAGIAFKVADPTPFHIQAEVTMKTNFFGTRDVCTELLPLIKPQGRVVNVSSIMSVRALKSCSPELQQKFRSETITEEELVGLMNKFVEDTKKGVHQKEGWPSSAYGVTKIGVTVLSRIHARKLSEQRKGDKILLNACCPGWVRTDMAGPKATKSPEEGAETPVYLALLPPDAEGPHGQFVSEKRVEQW
UniProt P14854, sequence (P14854 whole entry, looked up): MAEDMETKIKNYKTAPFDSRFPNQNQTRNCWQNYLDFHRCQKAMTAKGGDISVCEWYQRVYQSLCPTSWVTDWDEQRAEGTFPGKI
UniProt P42575, sequence (P42575 whole entry, looked up): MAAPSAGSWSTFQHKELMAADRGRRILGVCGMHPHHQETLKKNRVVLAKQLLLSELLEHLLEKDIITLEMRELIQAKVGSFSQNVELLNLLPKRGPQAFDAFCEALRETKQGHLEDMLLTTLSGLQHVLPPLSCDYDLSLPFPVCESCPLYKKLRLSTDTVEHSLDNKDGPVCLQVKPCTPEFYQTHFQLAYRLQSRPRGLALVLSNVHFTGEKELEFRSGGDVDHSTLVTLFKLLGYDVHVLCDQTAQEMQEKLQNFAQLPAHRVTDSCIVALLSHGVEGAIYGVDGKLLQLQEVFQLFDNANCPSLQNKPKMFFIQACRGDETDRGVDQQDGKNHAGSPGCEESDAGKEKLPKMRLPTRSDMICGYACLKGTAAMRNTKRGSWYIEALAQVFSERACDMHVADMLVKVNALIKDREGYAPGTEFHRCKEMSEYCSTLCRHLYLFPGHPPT
UniProt P19397, sequence (P19397 whole entry, looked up): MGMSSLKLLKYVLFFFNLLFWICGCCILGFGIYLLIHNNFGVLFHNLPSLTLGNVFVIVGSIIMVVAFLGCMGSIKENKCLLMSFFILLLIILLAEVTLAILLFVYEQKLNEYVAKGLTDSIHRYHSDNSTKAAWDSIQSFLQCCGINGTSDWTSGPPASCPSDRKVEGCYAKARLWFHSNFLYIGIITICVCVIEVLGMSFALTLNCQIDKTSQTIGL
UniProt Q99807, sequence (Q99807 whole entry, looked up): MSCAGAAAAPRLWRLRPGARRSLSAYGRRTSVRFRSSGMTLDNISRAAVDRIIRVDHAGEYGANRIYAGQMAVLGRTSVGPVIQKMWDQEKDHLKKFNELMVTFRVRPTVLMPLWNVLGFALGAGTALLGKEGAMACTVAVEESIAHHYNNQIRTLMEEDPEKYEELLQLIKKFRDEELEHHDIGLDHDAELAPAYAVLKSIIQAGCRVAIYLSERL
UniProt Q16740, sequence (Q16740 whole entry, looked up): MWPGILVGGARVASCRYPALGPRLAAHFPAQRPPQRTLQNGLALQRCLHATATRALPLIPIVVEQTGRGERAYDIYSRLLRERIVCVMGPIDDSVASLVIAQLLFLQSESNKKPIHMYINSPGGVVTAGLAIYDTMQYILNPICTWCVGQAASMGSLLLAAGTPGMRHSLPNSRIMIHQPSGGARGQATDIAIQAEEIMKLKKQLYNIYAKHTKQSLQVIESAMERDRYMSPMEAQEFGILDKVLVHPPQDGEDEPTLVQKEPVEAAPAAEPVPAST
UniProt Q9P031, sequence (Q9P031 whole entry, looked up): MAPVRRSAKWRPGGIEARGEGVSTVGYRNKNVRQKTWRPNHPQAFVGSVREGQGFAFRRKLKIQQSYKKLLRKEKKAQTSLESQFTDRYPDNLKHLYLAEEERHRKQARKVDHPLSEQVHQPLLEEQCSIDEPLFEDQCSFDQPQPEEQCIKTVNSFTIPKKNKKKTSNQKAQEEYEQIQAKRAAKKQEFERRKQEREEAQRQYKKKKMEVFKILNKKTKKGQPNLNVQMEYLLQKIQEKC

Row | Target | log2 fold change [1] | log2 fold change (volasertib) | log2 fold change [2] | log2 fold change (epoxomicin) | log2 fold change [3] | log2 fold change [4] | log2 fold change [5] | log2 fold change (rosiglitazone) | log2 fold change [6] | log2 fold change [7] | log2 fold change (saracatinib) | log2 fold change (sotrastaurin) | log2 fold change (alvocidib) | log2 fold change (Tubastatin A) | log2 fold change [8] | log2 fold change (defactinib) | log2 fold change (rucaparib) | log2 fold change [9] | log2 fold change (encorafenib) | log2 fold change [10]
1 | CD53 (UniProt P19397) | 0.183 | -0.103 | -0.049 | -0.02 | 0.004 | -0.092 | -0.007 | 0.074 | -0.051 | -0.06 | -0.22 | 0.087 | -0.06 | 0.009 | -0.21 | -0.069 | -0.032 | 0.125 | -0.006 | 0.051
2 | CDC42EP1 (UniProt Q00587) | -0.005 | 0.058 | 0.057 | 0.032 | -0.096 | -0.051 | -0.016 | 0.093 | 0.039 | -0.554 (active) | -0.017 | 0.025 | -0.146 | 0.001 | -0.303 | -0.144 | -0.002 | 0.016 | -0.017 | 0.007
3 | CMTR1 (UniProt Q8N1G2) | -0.053 | -0.199 | 0.024 | 0.039 | -0.01 | -0.049 | 0.038 | 0.03 | -0.055 | -0.037 | 0.009 | 0.018 | -0.053 | -0.052 | 0.045 | -0.026 | 0.003 | 0.099 | 0.06 | -0.091
4 | COX6B1 (UniProt P14854) | 0.036 | 0.023 | -0.013 | 0.333 | 0.046 | -0.014 | -0.081 | 0.013 | -0.054 | 0.038 | 0.024 | -0.012 | 0.039 | -0.069 | 0.015 | -0.023 | 0.022 | -0.061 | -0.043 | 0.008
5 | CPSF1 (UniProt Q10570) | 0.053 | -0.105 | 0.031 | -0.038 | -0.02 | 0.026 | -0.104 | 0.011 | 0.116 | 0.165 | 0.024 | -0.01 | 0.045 | -0.02 | -0.05 | 0.038 | 0.018 | -0.061 | -0.048 | -0.032
6 | COMMD2 (UniProt Q86X83) | -0.004 | -0.264 | 0.07 | -0.088 | -0.022 | -0.005 | -0.108 | 0.134 | 0 | -0.209 | -0.17 | 0.043 | -0.078 | 0.179 | 0.411 (active) | -0.088 | 0.034 | 0.039 | -0.005 | 0.012
7 | COQ7 (UniProt Q99807) | -0.035 | -0.009 | -0.01 | 0.013 | -0.005 | -0.041 | -0.047 | 0.038 | 0.023 | -0.05 | 0.024 | 0.055 | 0.009 | -0.009 | 0.043 | 0.03 | -0.062 | -0.028 | -0.058 | 0.059
8 | CETN3 (UniProt O15182) | 0.037 | -0.028 | 0.006 | 0.042 | 0.032 | -0.014 | -0.043 | 0.032 | -0.013 | -0.287 (active) | -0.027 | -0.022 | 0.013 | 0.015 | 0.128 | -0.008 | -0.006 | -0.003 | -0.021 | 0.082
9 | CASP2 (UniProt P42575) | 0.058 | 0.112 | 0.078 | 0.024 | -0.016 | -0.153 | 0.031 | 0.072 | 0.008 | -0.08 | -0.1 | -0.048 | -0.084 | 0.082 | 0.037 | -0.08 | -0.006 | 0.053 | 0.133 | -0.005
10 | CAMSAP1 isoform 3 (UniProt Q5T5Y3) | -0.044 | -0.576 (active) | 0.184 | 0.068 | 0.033 | -0.003 | -0.232 | -0.011 | 0.03 | -0.254 | -0.084 | -0.175 | -0.027 | 0.071 | -0.191 | 0.051 | 0.048 | -0.071 | 0.065 | 0.017
11 | CCDC59 (UniProt Q9P031) | 0.065 | 0.186 | -0.006 | -0.067 | -0.013 | 0.088 | -0.08 | -0.064 | 0.394 | 0.176 | -0.222 | 0.023 | 0.267 | 0.127 | 0.007 | 0.309 | 0.029 | 0.05 | 0.026 | -0.015
12 | CHCHD2 (UniProt Q9Y6H1) | 0.04 | 0.103 | -0.034 | 0.026 | -0.027 | -0.055 | -0.004 | 0.04 | -0.058 | 0.044 | 0 | -0.031 | 0.027 | -0.058 | 0.087 | -0.002 | -0.065 | -0.049 | -0.01 | 0.061
13 | CLPP (UniProt Q16740) | -0.03 | 0.035 | -0.045 | -0.056 | -0.023 | -0.015 | 0.017 | -0.035 | 0 | 0.081 | 0 | 0.009 | -0.011 | 0.067 | 0.054 | -0.017 | 0.026 | -0.028 | -0.077 | -0.038
14 | CBR1 (UniProt P16152) | -0.001 | -0.041 | -0.017 | 0.06 | -0.006 | 0 | 0.005 | 0.013 | -0.077 | 0.077 | 0.02 | -0.005 | -0.098 | -0.059 | 0.011 | -0.041 | -0.01 | -0.003 | -0.024 | 0.004
15 | CASP3 (UniProt P42574) | 0.012 | 0.014 | -0.033 | 0.273 (active) | 0 | 0.018 | -0.021 | 0.014 | -0.097 | 0.019 | 0.107 | 0.048 | 0.005 | 0.066 | -0.024 | -0.002 | -0.062 | 0.001 | -0.014 | -0.004
16 | CCDC9 (UniProt Q9Y3X0) | 0.081 | 0.127 | -0.051 | -0.018 | 0.032 | 0.051 | 0.002 | 0.021 | 0.025 | 0.009 | 0.023 | 0.077 | 0.192 | -0.046 | -0.038 | 0.148 | 0.116 | -0.031 | -0.021 | 0.004
